Screens as filed in PubChem.
This is a sample that favours compounds with a hit; in the whole collection about 6.9% have one here.
L3MBTL1 inh: qHTS Assay for the Inhibitors of L3MBTL1. Potency, µM (highest dose often 57.1 µM), for the others: at the highest dose activity, negative = inhibition, most hits filed as inhibitors. hit rate 0.66% among 230,000. AlphaScreen L3MBTL1–H3K9me1 peptide binding. AID 485360, 2010; note: % is set by controls: 0 for no effect and ±100 for the full control effect; nearly all actives have a fitted effect of over 60% in size
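AlphaScreen assay: L3MBTL1 (50 nM final) was preincubated 30 min at room temperature with biotinylated H3(1-15)K9me1 peptide (75 nM final), then 30 min with library compounds; streptavidin donor and nickel chelate acceptor beads (10 ug/mL final) added, 30 min dark.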
PLK1 PBD inh: qHTS for Inhibitors of PLK1-PDB (polo-like kinase 1 - polo-box domain): Primary Screen; Potency, µM, for the others: max response, negative = inhibition, actives largely listed as inhibitors; Plk1 PBD binding of FITC phosphopeptide, fluorescence polarization; hit rate 2.8% among 360,000; AID 720504, 2013; Serine/threonine-protein kinase PLK1 (Homo sapiens), P53350; note: series mostly up to about 57 µM; % is set by controls: 0 for no effect and ±100 for the full control effect; nearly all actives have a fitted effect of over 65% in size
JMJD2A Tudor inh: qHTS Assay for Inhibitors of JMJD2A-Tudor Domain; Potency, µM (top dose mostly 114 µM), inactives show top-dose activity change, negative = inhibition, usual class: inhibitors; hit rate 4.4% among 390,000; Lysine-specific demethylase 4A (Homo sapiens), O75164; AID 504339, 2011; AlphaScreen JMJD2A-Tudor / H3K4me3 peptide binding; note: % is set by controls: 0 for no effect and ±100 for the full control effect; nearly all actives have a fitted effect of over 50% in size
VDR inh: Inhibitors of the vitamin D receptor (VDR): qHTS; Vitamin D3 receptor (Homo sapiens), P11473; VDR-SRC2-3 peptide fluorescence polarization, 2 h; Potency, µM, for inactives: max response, negative = inhibition, most hits filed as inhibitors; hit rate 0.93% among 400,000; AID 504847, 2011; note: % is set by controls: 0 for no effect and ±100 for the full control effect
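Measured by FP: displacement of SRC2-3 coactivator peptide from VDR by library compounds, following a two-hour ambient incubation.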
BAZ2B inh: qHTS Assay for Inhibitors of BAZ2B; Bromodomain adjacent to zinc finger domain protein 2B (Homo sapiens), Q9UIF8; AlphaScreen BAZ2B-H3K14Ac peptide displacement; Potency, µM (series often up to 114 µM), for the others: top-dose activity change, negative = inhibition, hits mostly inhibitors; hit rate 4.4% among 360,000; note: % is set by controls: 0 for no effect and ±100 for the full control effect; nearly all actives have a fitted effect of over 60% in size
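AlphaScreen luminescence quantifies BAZ2B engagement of H3K14Ac peptide; the protein and biotinylated peptide are both at 50 nM final, buffer PBS pH 7.4 with 0.01% Tween-20, all steps at room temperature.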
HP1b binding inh: HTS for Inhibitors of HP1-beta Chromodomain Interactions with Methylated Histone Tails. AlphaScreen HP1-beta / biotin-H3K9me3 peptide binding. hit rate 0.56% among 390,000. Potency, µM (titrated, usually from 114 µM), for the others: at the top dose activity change, negative = inhibition, hits mostly inhibitors. Chromobox protein homolog 1 (Homo sapiens), P83916; note: nearly all actives have a fitted effect of over 70% in size
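Compound inhibition of the preformed complex between 50 nM HP1-beta and 50 nM biotinylated H3K9me3 peptide was read by AlphaScreen. Buffer was PBS pH 7.4 with 0.01% Tween-20. Incubations ran 30 min at room temperature, with 10 ug/mL donor/acceptor beads.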
VDR confirm: qHTS for Inhibitors of the vitamin D receptor (VDR): Hit Validation in Primary Screen | AID 602199, 2012 | hit rate 89% among 840 | shares compounds with VDR inh | VDR-coactivator inhibition assay, qHTS confirmation | Potency, µM, most hits filed as inhibitors
VDR FP: qHTS for Inhibitors of the vitamin D receptor (VDR): Hit Validation using a Fluorescein Assay; shares compounds with VDR inh; VDR-coactivator binding, fluorescein fluorescence polarization; Potency, µM (titrated, usually from 57.1 µM), without a hit: at the top dose activity change, negative = inhibition, hits mostly inhibitors; hit rate 48% among 840; AID 602200, 2012
VDR bla: qHTS for Inhibitors of the vitamin D receptor (VDR): Hit Validation using a Beta-Lactamase Assay | shares compounds with VDR inh | VDR beta-lactamase reporter cells, FRET ratio; cells co-treated with VDR agonist LG190178 | Potency, µM (titrated, usually from 46.1 µM), inactives show top-dose activity change, negative = inhibition, hits mostly inhibitors | hit rate 23% among 840 | AID 602202, 2012; note: % is set by controls: 0 for no effect and ±100 for the full control effect
VDR viability: qHTS for Inhibitors of the vitamin D receptor (VDR): Hit Validation using a Cytotoxicity Assay; hit rate 18% among 840; AID 602204, 2012; cytotoxicity counter-screen, cell viability, qHTS; Potency, µM (titrated, usually from 48.3 µM), without a hit: at the top dose activity change, negative = cytotoxicity, usual class: cytotoxic; shares compounds with VDR inh;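 note: plate controls were DMSO for no effect and high-concentration cycloheximide for full effect; nearly all actives have a fitted effect of over 75% in size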
The depositor's hits bear a star; u = inconclusive; x = not tested or not shown; ! = not confirmed by another sample; [ ] = remark or other dose. Calls come from the whole dose curve; as a rule, active = well fitted curve in the direction sought with a large enough effect; inconclusive = small, poorly fitted or top-dose-only effect, or another doubt; inactive = no such curve, though single readings can be large; an effect the other way counts as inactive or inconclusive. Potency is the fitted concentration of half-maximal effect.

SMILES	L3MBTL1 inh	PLK1 PBD inh	JMJD2A Tudor inh	VDR inh	BAZ2B inh	HP1b binding inh	VDR confirm	VDR FP	VDR bla	VDR viability
O=S(=O)(Nc1cc2nc3ccccc3nc2n1Cc1ccccc1)c1ccc(Cl)cc1	3.98µM*	u	19.1%	39.8µM*	-5.7%	78.5%	29.9*	32.6%	u	u
COc1ccc(C2C(C(=O)Nc3ccccc3)=C(C)Nc3nc(-c4ccc(Cl)cc4)nn32)cc1 (stereo not drawn)	x	x	-20.3%	-11.9%	-36.0%	45.0%	x	x	x	x
O=S(=O)(/N=C(\Sc1ccccc1)c1ccccc1)c1ccc(Cl)cc1	7.6%	2.38µM*	7.7%	79.4µM*	12.0%	101.6%	11.9*	u	27.2%	u
O=C(Nc1ccc(F)c(F)c1)c1cc(S(=O)(=O)NCc2ccc3c(c2)OCO3)ccc1F	x	x	-26.0%	24.7%	3.1%	29.4%	x	x	x	x
Cc1nc2ccc(S(=O)(=O)NC(C(=O)NCc3ccc(Cl)cc3)C(C)C)cc2s1 (stereo not drawn)	x	x	-4.6%	-11.9%	-12.6%	54.5%	x	x	x	x
Brc1cc2c(cc1/C=N/Nc1nc3ccccc3s1)OCO2	0.4%	-0.6%	-28.3%	-16.0%	1.2%	22.6%	x	x	x	x
Nc1cccc2c1C(=O)N(C(=O)/C=C/c1ccc(F)cc1)C2=O	x	u	-9.1%	28.2µM*	-12.9%	24.8%	9.47*	10µM*	-1.2%	30.2%
CC1CCN(C(=O)CSc2nc3ncccc3[nH]2)CC1	x	u	-5.0%	-14.9%	-6.6%	-1.6%	x	x	x	x
O=S(=O)(Nc1cc(Br)cc2cccnc12)c1ccccc1	x	x	-19.9%	3.9%	x	9.3%	x	x	x	x
N#C/C(=C1\C(=O)Nc2c(Cl)cc(Cl)cc21)c1nnc2n1CCCCC2	2.0%	u	-7.3%	28.2µM*	u	26.7%	6.7*	25.1µM*	35.2%	17.5%
COc1cccc(C(=O)/C=C/c2ccc(OCC#N)c(OC)c2)c1	-0.6%	-1.4%	-28.5%	50.1µM*	-6.6%	15.6%	26.7*	14.1µM*	u	u
O=C(NC1(O)C(=O)c2ccccc2C1=O)c1ccc(C(F)(F)F)cc1	x	-16.5%	5.4%	1.78µM*	-17.4%	23.1%	4.74*	u	21.7%	10.7%
Cc1ccc(C(=O)NC2(O)C(=O)c3ccccc3C2=O)cc1C	x	-21.6%	-3.8%	10µM*	-19.6%	14.6%	u	u	13.2%	-1.5%
COc1ccc(C=C2NC(=S)NC2=O)cc1	x	-24.5%	-30.3%	-20.3%	x	-6.1%	x	x	x	x
CC(C)CCC[C@@H](C)[C@H]1CC[C@H]2[C@@H]3CC=C4C[C@@H](O)CC[C@]4(C)[C@H]3CC[C@]12C	x	x	x	3.3%	x	x	x	x	x	x
CSc1cccc(-c2nnc(NC(=O)c3cccc(N4C(=O)CCC4=O)c3)o2)c1	11.9%	-16.2%	u	-23.6%	u	6.9%	x	x	x	x
O=C(Nc1ccccn1)c1sc2cc([N+](=O)[O-])ccc2c1Cl	-3.1%	2.67µM*	56.2µM*	31.6µM*	u	-33.1%	3.36*	u	4.9%	-24.1%
CC(C)C[C@H](N)c1nnc(S(=O)(=O)Cc2ccc(F)cc2)o1	-2.3%	u	-11.8%	31.6µM*	-25.7%	54.6%	u	20µM*	u	u
CC1=NNC(=O)/C1=C\c1cn(-c2ccccc2)nc1-c1ccccc1	u	5.97µM*	-31.6%[11.4 µM]	u	u	u	3.16*	3.16µM*	23.1µM*	18.9µM*
COc1ccc(/C=C2\N=C(C)OC2=O)cc1[N+](=O)[O-]	6.2%	u	-8.3%	79.4µM*	-14.3%	-16.4%	10.6*	u	29.1%	14.6%
COc1cc(OC)c(NC(=O)c2cc3c(s2)-c2ccc(Cl)cc2SC3)cc1Cl	x	x	-5.7%	1.7%	5.8%	31.1%	x	x	x	x
O=S1OC(c2ccccc2)c2cc(Cl)ccc21 (stereo not drawn)	-2.2%	u	4.9%	22.4µM*	2.7%	43.4%	3.16*	3.55µM*	2.6%	21.9%
c1cc2c3c(cccc3c1)NC1(CCCCC1)N2	x	-20.8%	-30.2%	-1.1%	-31.8%	-6.7%	x	x	x	x
O=C(CCCN1C(=O)c2cccc3cccc(c23)C1=O)N1CCc2ccccc2C1	-1.5%	-8.0%	-18.5%	-16.1%	-29.1%	7.0%	x	x	x	x
O=C(Oc1csc(=S)n1C(=O)c1ccccc1)c1ccccc1	x	2.99µM*	35.5µM*	u	u	50.1µM*	u	8.91µM*	-4.6%	13.5%
COc1cccc(C2CC(c3ccc(NS(C)(=O)=O)cc3)=NN2C(=O)c2ccccc2)c1OC (stereo not drawn)	x	-5.9%	-20.5%	14.7%	x	0.5%	x	x	x	x
O=[N+]([O-])c1c(NCCCO)cc(Sc2nc3ccccc3s2)c2nonc12	23.4%	0.947µM*	56.2µM*	15.8µM*	-0.1%	4.6%	5.97*	u	u	u
CCOc1cc(C2c3c(-c4cc(C)ccc4O)n[nH]c3C(=O)N2CCCOC(C)C)ccc1O (stereo not drawn)	x	x	u	9.0%	u	13.6%	x	x	x	x
